Experiment [1] concerns Jurkat. In words: mean cell size (FSC-A) relative to DMSO control (fraction of control); higher = larger cells. Conditions: 48 h. In outline: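 Jurkat cells seeded at 600 cells/µl were incubated 1 h, then exposed for 48h to the Enzo Screen-Well FDA Approved Drug Library v2.0 at 25µM in 0.9% (v/v) final DMSO. Drugs that cut counts below 20% of controls were diluted 10-fold and retested, down to 25nM. Cell count and mean cell size (forward scatter area) were read on an Accuri C6 flow cytometer, relative to solvent-only controls. Plates held 6-12 controls; values are means of 3 biological replicates.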

In experiment [2] the test system is Jurkat. Put plainly: cell count relative to DMSO control (fraction of control); higher = more cells (less growth inhibition). The note with it: 48 h.

Structures can show the parent of a compound that is named as a salt. ± gives the standard deviation.

In turn, `COc1cc([C@@H]2c3cc4c(cc3[C@H](O)[C@H]3COC(=O)[C@H]23)OCO4)cc(OC)c1OC` [Podofilox] (concentration: 25 nM) showed a mean cell size in experiment [1] of 0.863 ± 0.026. The same compound displayed a cell count in experiment [2] of 0.0355 ± 0.018.
For `COc1ccc(C(CN(C)C)C2(O)CCCCC2)cc1` (stereo unspecified) [Venlafaxine·HCl] (concentration: 25 µM) the same measures were 0.987 ± 0.021 and 0.498 ± 0.12.
The matching figures for `CN1C(=O)CC(=O)N(c2ccccc2)c2cc(Cl)ccc21` [Clobazam] (concentration: 25 µM): 0.984 ± 0.032 and 0.64 ± 0.12.
With `COc1cc2c(cc1OC)C1CC(=O)C(CC(C)C)CN1CC2` (stereo unspecified) [Tetrabenazine] (concentration: 25 µM), in experiment [1], the mean cell size was 0.921 ± 0.031. The cell count in experiment [2] is 0.833 ± 0.093.
Turning to `CN1C(=O)C(O)N=C(c2ccccc2)c2cc(Cl)ccc21` (stereo unspecified) [Temazepam] (concentration: 25 µM), the mean cell size in experiment [1] stood at 0.805 ± 0.037. The compound also had a cell count in experiment [2] of 0.916 ± 0.032.
As for `C=CCN1C[C@H](C(=O)N(CCCN(C)C)C(=O)NCC)C[C@@H]2c3cccc4[nH]cc(c34)C[C@H]21` [Cabergoline] (concentration: 25 µM), the mean cell size in experiment [1] is 0.889 ± 0.02. In experiment [2], the cell count is 0.234 ± 0.08.
On to `CN1C(=O)CN=C(c2ccccc2)c2cc(Cl)ccc21` [Diazepam] (concentration: 25 µM), for which, in experiment [1], the mean cell size was found to be 0.911 ± 0.048. This compound had a cell count in experiment [2] of 0.925 ± 0.098.
Regarding `N[C@@H]1C[C@H]1c1ccccc1.N[C@H]1C[C@@H]1c1ccccc1` [Tranylcypromine Hemisulfate] (concentration: 25 µM), the mean cell size in experiment [1] was 0.926 ± 0.0078. Also, in experiment [2], the cell count is 0.931 ± 0.063.
In experiment [1], `O=C1CC[C@@]2(O)[C@H]3Cc4ccc(O)c5c4[C@@]2(CCN3CC2CC2)[C@H]1O5` [Naltrexone·HCl] (concentration: 2.5 µM) had a mean cell size of 0.985 ± 0.049. Further, the cell count in experiment [2] stood at 0.399 ± 0.091.
The matching figures for `CCOC(=O)c1cncn1[C@H](C)c1ccccc1` [Etomidate] (concentration: 25 µM): 1.04 ± 0.049 and 0.854 ± 0.055.
`CC[C@@H](C(N)=O)N1CCCC1=O` [Levetiracetam] (concentration: 25 µM) returned a mean cell size in experiment [1] of 0.968 ± 0.018. Moreover, the cell count in experiment [2] came to 0.603 ± 0.1.
In experiment [1], `O=P1(N(CCCl)CCCl)NCCCO1` (stereo unspecified) [Cyclophosphamide (Free Base)] (concentration: 25 µM) displayed a mean cell size of 1.01 ± 0.051. For the same compound, the cell count in experiment [2] is 0.623 ± 0.15.
Take `Cn1c(CCCC(=O)O)nc2cc(N(CCCl)CCCl)ccc21` [Bendamustine·HCl] (concentration: 25 µM): the mean cell size in experiment [1] is 1.26 ± 0.022. The cell count in experiment [2] was found to be 0.2666 ± 0.00052.
The compound `C=CCN1CC[C@]23c4c5ccc(O)c4O[C@H]2C(=O)CC[C@@]3(O)[C@H]1C5` [Naloxone·HCl] (concentration: 25 µM) came in with a mean cell size in experiment [1] of 0.947 ± 0.018. This compound came in with a cell count in experiment [2] of 0.96 ± 0.071.
With `Oc1ccc2c(c1)[C@@]13CCCC[C@@]1(O)[C@@H](C2)N(CC1CCC1)CC3` [Butorphanol-(+)-Tartrate (Schedule Iv)] (concentration: 25 µM), the mean cell size in experiment [1] was found to be 0.952 ± 0.049. For the same compound, the cell count in experiment [2] was found to be 0.586 ± 0.075.
In experiment [1], `O=C1CN=C(c2ccccc2Cl)c2cc([N+](=O)[O-])ccc2N1` [Clonazepam] (concentration: 25 µM) gave a mean cell size of 1.02 ± 0.06. This compound also returned a cell count in experiment [2] of 0.659 ± 0.12.
Take `COc1cccc(C2(O)CCCCC2CN(C)C)c1` (stereo unspecified) [Tramadol·HCl] (concentration: 25 µM): the mean cell size in experiment [1] was found to be 0.938 ± 0.042. Further, the cell count in experiment [2] amounted to 0.58 ± 0.18.
In experiment [1], `O=C(O)CCCc1ccc(N(CCCl)CCCl)cc1` [Chlorambucil] (concentration: 250 nM) showed a mean cell size of 0.945 ± 0.019. This compound also displayed a cell count in experiment [2] of 0.352 ± 0.089.

Values taken from the supplement of paper PMC4709259.
